The text below walks through data of PubChem BioAssay AID720518 (National Center for Advancing Translational Sciences (NCATS), 2013).

Records with an inconclusive call do not appear. Unmarked numbers belong to inactive results. The source made the active and inactive calls. Calls follow the shape of the full dose curve.
Potency is read from the fitted curve at half-maximal effect.

The nature of the test: qHTS for Inhibitors of Cell Surface uPA Generation: Wild-type Protective Antigen (WT-PrAg) Counterscreen for Cherry-picked Compounds. As to activity (protection): 0% is about no effect. Conditions: cells, WT protective antigen toxicity counterscreen; series mostly up to 115 µM; activity (protection): at the top concentration. In general terms: qHTS replaces the single test concentration by a dilution series.
As for `COC(=O)C1C(=O)c2c([nH]c(C(=O)OC3CCCCC3)c2C)CC1C` (stereo not given), the “activity (protection)” value is 0.16%.

As for `Cn1nc(C(C)(C)C)c([N+](=O)[O-])c1C(=O)N1CCOCC1`, the “activity (protection)” value was -0.505%.

Take `Cc1ccc(C(=O)NC(=S)Nc2ccc3[nH]c(=O)[nH]c3c2)c(C)c1`: the “activity (protection)” value was -0.954%.

For the compound `Cc1[nH]c2ccc(C(=O)OC(C)C(=O)NC3CCCCC3C)cc2c1C` (stereo not given), the “activity (protection)” value is -2.39%.

In the case of `Cc1ccc(S(=O)(=O)N2CCOCC2)cc1C(=O)OC1CCOC1=O` (stereo not given), the “activity (protection)” value was -1.14%.

On to `CC(/C=C1\SC(=S)N(CCCC(=O)Nc2ccc(C(=O)O)cc2)C1=O)=C\c1ccccc1`, for which the “activity (protection)” value was -1.6%.

On to `O=S(=O)(NCC(c1cccnc1)N1CCOCC1)c1ccccc1` (stereo not given), for which the “activity (protection)” value is -1.02%.

With `Cc1ccc(S(=O)(=O)N(C)c2ccc(OC(=O)c3ccc(=O)[nH]c3)cc2)cc1`, the “activity (protection)” value was -0.512%.

Turning to `CN(C)c1ccc(S(=O)(=O)N2CCC(Cc3ccccc3)CC2)cn1`, the “activity (protection)” value is -0.825%.

As for `COc1cccc(NC(=O)CSc2nc3ncc(Br)cc3[nH]2)c1`, the “activity (protection)” value is 0.5%.

`O=C(NCCc1ccccc1)C1CCC(=O)N(Cc2cccc(C(F)(F)F)c2)C1` (stereo not given): the “activity (protection)” value is -1.41%.

As to `C=CCOC(=O)C1=C(C)NC(C)=C(C(=O)OCC=C)C1c1cn(-c2ccccc2)nc1-c1ccco1`, the “activity (protection)” value was 1.61%.

In the case of `O=C(Nn1cnnc1)c1ccc(Cl)cc1`, the “activity (protection)” value was 0.243%.

Consider `COc1ccc(C(c2sc3nc(C)nn3c2O)N2CCC(C(N)=O)CC2)cc1OC` (stereo not given), for which the “activity (protection)” value was -1.53%.

For the compound `Cc1ccc(C)c(-c2ccc(=O)n(Cc3c(F)cccc3Cl)n2)c1`, the “activity (protection)” value was -1.81%.

Consider `CCCCn1c(SCC(=O)Nc2cc(C(F)(F)F)ccc2Cl)nnc1C(CC)N(C)C` (stereo not given), for which the Potency was 58.5 µM (active).

As to `CC(=O)c1cnc2nc(SCc3cccc(C)c3)nn2c1C`, the “activity (protection)” value was -1.51%.

Consider `CN1CCN(C2=Nc3ccccc3Oc3ccc(Cl)cc32)CC1`, for which the “activity (protection)” value was -0.292%.

Consider `Cc1ccc(CC2CC(=O)N(c3cc(C)ccc3C)C2=O)cc1` (stereo not given), for which the “activity (protection)” value is 2.84%.

Take `O=C(Nc1ccc(Cl)cn1)C1CCCN(c2ncnc3c2nc2n3CCCCC2)C1` (stereo not given): the “activity (protection)” value was -2.43%.

Turning to `CCCCNC(=O)c1cc2c(-c3ccc(Cl)cc3)nn(C)c2s1`, the “activity (protection)” value is -0.155%.

On to `COc1cccc2c1Oc1ncccc1N(C(=O)CCC(=O)NCc1ccc(C)cc1)C2`, for which the “activity (protection)” value was -0.223%.

For `CCc1ccccc1N1C(=O)CC(Sc2nccc(C)n2)C1=O` (stereo not given), the “activity (protection)” value is 0.6%.

Regarding `CCCCn1c(=NC(=O)c2ccco2)c(C(=O)OCC)cc2c(=O)n3cccc(C)c3nc21`, the “activity (protection)” value was 0.971%.

Consider `COc1cc(NC(=S)NCCc2ccc(S(N)(=O)=O)cc2)c(OC)cc1Cl`, for which the “activity (protection)” value is 7.74%.

Consider `Cc1ccc(C23CC4CC(CC(C(=O)NN)(C4)C2)C3)cc1`, for which the “activity (protection)” value is -1.5%.

With `COc1ccc(N(C(C)C(=O)NN=C2CCCC2)S(C)(=O)=O)cc1` (stereo not given), the “activity (protection)” value is 0.768%.

In the case of `CC(C)(C)NC(=O)C(c1cccs1)N(C(=O)c1csnn1)c1ccccc1F` (stereo not given), the “activity (protection)” value was -0.113%.

Regarding `O=C1C=CC(O)(c2cc(=O)c3c(O)cc(O)cc3o2)C=C1`, the Potency was 16.5 µM (active).

For `O=C(c1cc(COc2ccc(F)cc2Cl)on1)N1CCCCCC1`, the “activity (protection)” value was 0.109%.

In the case of `CCCc1nc2c(=O)n(C)c(=O)[nH]c2n1CCC`, the “activity (protection)” value was 0.862%.

For the compound `Cc1ccc([C@H]2C(C(=O)O)=CC[C@@H](c3cccc(C)c3)N2S(=O)(=O)c2ccc(C)cc2)cc1`, the “activity (protection)” value was -1.7%.

`Cc1ccc2sc(NNC(=O)c3ccc4c(c3)OCCO4)nc2c1C`: the “activity (protection)” value was -2.4%.

Regarding `CSCC[C@H](NC(=O)[C@H](Cc1ccccc1)n1c(=O)[nH]c2ccccc2c1=O)C(=O)N1CCC[C@@H]1C(=O)O`, the “activity (protection)” value is -0.445%.

Turning to `COc1ccc(CC(=O)Nc2nc(C)cs2)cc1OC`, the “activity (protection)” value is -2.07%.

For `CCC1(CC)NC(=O)N(CC(=O)OCC(=O)c2cc(C)c(C)cc2C)C1=O`, the “activity (protection)” value was -0.796%.

As to `O=C(CCS(=O)(=O)c1ccc2c(c1)NC(=O)CS2)NCCc1ccc(Cl)cc1`, the “activity (protection)” value is 0.14%.

As to `Cc1ccc2cc(C=O)c(Cl)nc2c1`, the “activity (protection)” value is -0.682%.

`COc1ccc(/C(C)=N/N2CCOCC2)c(O)c1`: the “activity (protection)” value is 1.21%.

For `CCCCN(CC(=O)Nc1cccc(S(=O)(=O)N2CCCC2)c1)Cc1nc2ccccc2c(=O)[nH]1`, the “activity (protection)” value is -2.42%.
